Data: the supplement of paper PMC6992640
± gives the standard deviation of the averaged measurements.

How the values were obtained:
Assay in all cases: cell viability (% of vehicle); higher = less cytotoxic
Conditions in all cases: 10 µM; 72 h
[1] = tested on: HCI01 (cells of a triple-negative basal-like breast cancer xenograft)
[2] = tested on: HCI03 (cells of an ER-positive luminal breast cancer xenograft)
[3] = tested on: HCI09 (cells of a triple-negative luminal androgen receptor type breast cancer xenograft)
[4] = tested on: HCI11 (cells of an ER-positive luminal breast cancer xenograft)
[5] = tested on: HCI13 (cells of an ER-positive luminal breast cancer xenograft)
[6] = tested on: HCI16 (cells of a triple-negative basal-like breast cancer xenograft)
[7] = tested on: UCD52 (cells of a triple-negative basal-like breast cancer xenograft)
[8] = tested on: WHIM2 (cells of a triple-negative basal-like breast cancer xenograft)
[9] = tested on: WHIM30 (cells of a triple-negative basal-like breast cancer xenograft)
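Further: PDX cells carrying CMV promoter-driven luciferase, viability read as total photon flux per second by IVIS imaging following D-luciferin, vehicle control 0.1% DMSO.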

## CCCCCCCCCCCC(CC1OC(=O)C1CCCCCC)OC(=O)C(CC(C)C)NC=O (stereo not given) [Orlistat]
[1]
  cell viability: 126.7 ± 0.42
[2]
  cell viability: 122
[3]
  cell viability: 123 ± 42
[4]
  cell viability: 110
[5]
  cell viability: 97.6 ± 13
[6]
  cell viability: 81.3
[7]
  cell viability: 76.1 ± 1
[8]
  cell viability: 79.1 ± 21
[9]
  cell viability: 123 ± 6.8

## Cn1cc[nH]c1=S [Methimazole]
[1]
  cell viability: 143 ± 11
[2]
  cell viability: 119
[3]
  cell viability: 130 ± 23
[4]
  cell viability: 112
[5]
  cell viability: 82 ± 21
[6]
  cell viability: 126
[7]
  cell viability: 100.1 ± 0.29
[8]
  cell viability: 107 ± 2.4
[9]
  cell viability: 139 ± 3.8

## CCC1OC(=O)C(C)C(OC2CC(C)(OC)C(O)C(C)O2)C(C)C(OC2OC(C)CC(N(C)C)C2O)C(C)(O)CC(C)CN(C)C(C)C(O)C1(C)O.O.O (stereo not given) [Azithromycin Dihydrate]
[1]
  cell viability: 110 ± 9
[2]
  cell viability: 114
[3]
  cell viability: 101 ± 10
[4]
  cell viability: 112
[5]
  cell viability: 144 ± 5
[6]
  cell viability: 104
[7]
  cell viability: 85.4 ± 1.5
[8]
  cell viability: 102 ± 2.7
[9]
  cell viability: 89 ± 1.7

## CC(C)NCC(O)COc1cccc2ccccc12.Cl (stereo not given) [Propranolol HCl]
[1]
  cell viability: 109.73 ± 0.067
[2]
  cell viability: 104
[3]
  cell viability: 100 ± 15
[4]
  cell viability: 84.5
[5]
  cell viability: 97.8 ± 24
[6]
  cell viability: 96.6
[7]
  cell viability: 83.3 ± 4.4
[8]
  cell viability: 83.3 ± 16
[9]
  cell viability: 108 ± 7.8

## CCCOc1ccc(C(=O)OCCN(CC)CC)cc1N.Cl [Proparacaine HCl]
[1]
  cell viability: 99.6 ± 12
[2]
  cell viability: 165
[3]
  cell viability: 91 ± 17
[4]
  cell viability: 91.9
[5]
  cell viability: 111 ± 5.8
[6]
  cell viability: 109
[7]
  cell viability: 102 ± 11
[8]
  cell viability: 97.1 ± 7.6
[9]
  cell viability: 114 ± 13

## OCC1OC(c2ccc(Cl)c(Cc3ccc(OC4CCOC4)cc3)c2)C(O)C(O)C1O (stereo not given)
[1]
  cell viability: 94.9 ± 15
[2]
  cell viability: 132
[3]
  cell viability: 90.7 ± 14
[4]
  cell viability: 84.1
[5]
  cell viability: 87.5 ± 14
[6]
  cell viability: 113
[7]
  cell viability: 94 ± 1.7
[8]
  cell viability: 112 ± 7
[9]
  cell viability: 114 ± 9.9

## O=C(O)C1=CC(=NNc2ccc([O-])c(C(=O)[O-])c2)C=CC1=O.[Na+].[Na+] [Olsalazine Sodium]
[1]
  cell viability: 123 ± 2.4
[2]
  cell viability: 108
[3]
  cell viability: 127 ± 47
[4]
  cell viability: 102
[5]
  cell viability: 120 ± 30
[6]
  cell viability: 88.2
[7]
  cell viability: 91.8 ± 7.2
[8]
  cell viability: 86.8 ± 7.9
[9]
  cell viability: 112 ± 7.4

## CCOC(=O)[C@H](CCc1ccccc1)N[C@@H](C)C(=O)N1[C@H](C(=O)O)C[C@H]2CCCC[C@@H]21 [Trandolapril]
[1]
  cell viability: 121 ± 2.9
[2]
  cell viability: 148
[3]
  cell viability: 115 ± 11
[4]
  cell viability: 98.7
[5]
  cell viability: 124 ± 12
[6]
  cell viability: 130
[7]
  cell viability: 112 ± 20
[8]
  cell viability: 109 ± 14
[9]
  cell viability: 174 ± 15

## O=C(CCCN1CC=C(n2c(=O)[nH]c3ccccc32)CC1)c1ccc(F)cc1 [Droperidol]
[1]
  cell viability: 108 ± 23
[2]
  cell viability: 106
[3]
  cell viability: 84.4 ± 9.8
[4]
  cell viability: 97.5
[5]
  cell viability: 113 ± 20
[6]
  cell viability: 107
[7]
  cell viability: 93.1 ± 5.3
[8]
  cell viability: 96.6 ± 20
[9]
  cell viability: 100 ± 2.3

## CO[C@H]1O[C@@H]2O[C@@]3(C)CC[C@H]4[C@H](C)CC[C@@H]([C@H]1C)[C@@]24OO3 [Artemether (SM-224)]
[1]
  cell viability: 102 ± 17
[2]
  cell viability: 111
[3]
  cell viability: 79.3 ± 25
[4]
  cell viability: 74.7
[5]
  cell viability: 84.1 ± 3.5
[6]
  cell viability: 123
[7]
  cell viability: 77 ± 4.6
[8]
  cell viability: 117 ± 3.2
[9]
  cell viability: 99.8 ± 3.1

## CCCCN1CCCCC1C(=O)Nc1c(C)cccc1C.Cl (stereo not given) [Levobupivacaine HCl]
[1]
  cell viability: 109 ± 22
[2]
  cell viability: 101
[3]
  cell viability: 117 ± 29
[4]
  cell viability: 106
[5]
  cell viability: 121 ± 14
[6]
  cell viability: 141
[7]
  cell viability: 107 ± 4.1
[8]
  cell viability: 96.2 ± 3
[9]
  cell viability: 163 ± 5.2

## CN(C)c1cc(NC(=O)CNC(C)(C)C)c(O)c2c1CC1CC3C(N(C)C)C(=O)C(C(N)=O)=C(O)C3(O)C(=O)C1=C2O (stereo not given) [Tigecycline]
[1]
  cell viability: 80 ± 10
[2]
  cell viability: 121
[3]
  cell viability: 95.8 ± 8.5
[4]
  cell viability: 81.9
[5]
  cell viability: 129 ± 23
[6]
  cell viability: 120
[7]
  cell viability: 96.7 ± 21
[8]
  cell viability: 102 ± 22
[9]
  cell viability: 129 ± 8.6

## O=c1cc(O)c(Cl)c[nH]1 [Gimeracil]
[1]
  cell viability: 96.4 ± 1.7
[2]
  cell viability: 131
[3]
  cell viability: 94 ± 19
[4]
  cell viability: 112
[5]
  cell viability: 123 ± 14
[6]
  cell viability: 91
[7]
  cell viability: 87.8 ± 3.9
[8]
  cell viability: 102 ± 15
[9]
  cell viability: 101 ± 17

## c1ccc(-c2ccc(C(c3ccccc3)n3ccnc3)cc2)cc1 (stereo not given) [Bifonazole]
[1]
  cell viability: 93.4 ± 4.3
[2]
  cell viability: 108
[3]
  cell viability: 74 ± 1.6
[4]
  cell viability: 95.3
[5]
  cell viability: 84.3 ± 22
[6]
  cell viability: 108
[7]
  cell viability: 149 ± 50
[8]
  cell viability: 121 ± 1.4
[9]
  cell viability: 126 ± 20

## CC1C(NC(=O)C(=NOC(C)(C)C(=O)O)c2csc(N)n2)C(=O)N1S(=O)(=O)O (stereo not given) [Aztreonam]
[1]
  cell viability: 104 ± 4.2
[2]
  cell viability: 113
[3]
  cell viability: 96.5 ± 6.8
[4]
  cell viability: 109
[5]
  cell viability: 118 ± 15
[6]
  cell viability: 114
[7]
  cell viability: 95.9 ± 3
[8]
  cell viability: 84.4 ± 8.5
[9]
  cell viability: 123 ± 30

## Nc1nc(=O)n(C2CSC(CO)O2)cc1F (stereo not given) [Emtricitabine]
[1]
  cell viability: 105 ± 9.3
[2]
  cell viability: 153
[3]
  cell viability: 104 ± 12
[4]
  cell viability: 107
[5]
  cell viability: 113 ± 11
[6]
  cell viability: 94.6
[7]
  cell viability: 79.81 ± 0.75
[8]
  cell viability: 90 ± 8.8
[9]
  cell viability: 98.1 ± 1.3

## Cc1c(N(C)C)c(=O)n(-c2ccccc2)n1C [Amidopyrine]
[1]
  cell viability: 99.1 ± 16
[2]
  cell viability: 118
[3]
  cell viability: 94.5 ± 19
[4]
  cell viability: 93.2
[5]
  cell viability: 76.33 ± 0.62
[6]
  cell viability: 97.5
[7]
  cell viability: 97.8 ± 7.1
[8]
  cell viability: 117 ± 37
[9]
  cell viability: 122 ± 8.5

## CCCCOc1ccc(C(=O)CCN2CCCCC2)cc1.Cl [Dyclonine HCl]
[1]
  cell viability: 91.4 ± 36
[2]
  cell viability: 110
[3]
  cell viability: 98.2 ± 18
[4]
  cell viability: 110
[5]
  cell viability: 60.5 ± 2.6
[6]
  cell viability: 88.6
[7]
  cell viability: 90.6 ± 12
[8]
  cell viability: 40 ± 16
[9]
  cell viability: 129 ± 30

## CN1CCN2c3ccccc3Cc3ccccc3C2C1.Cl (stereo not given) [Mianserin HCl]
[1]
  cell viability: 124 ± 24
[2]
  cell viability: 98.3
[3]
  cell viability: 89.4 ± 4.5
[4]
  cell viability: 95.9
[5]
  cell viability: 90 ± 21
[6]
  cell viability: 92.4
[7]
  cell viability: 74.3 ± 4.9
[8]
  cell viability: 73.1 ± 24
[9]
  cell viability: 109 ± 3.4

## CCCCC(C)(O)C/C=C/[C@H]1[C@H](O)CC(=O)[C@@H]1CCCCCCC(=O)OC (mixture of isomers) [Misoprostol]
[1]
  cell viability: 95 ± 25
[2]
  cell viability: 120
[3]
  cell viability: 107 ± 12
[4]
  cell viability: 101
[5]
  cell viability: 123 ± 9.4
[6]
  cell viability: 112
[7]
  cell viability: 96.6 ± 8.3
[8]
  cell viability: 93.1 ± 9.9
[9]
  cell viability: 107 ± 4.6
